According to the supplement of paper PMC12669032:
“And” between values parts separate entries of the source, which are not always exact repeats. Equal entries are not always repeated. A number with no mark means an inactive call.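 The calls were made as follows: active = AUC reduced over 20% with Padj below 0.05 in at least 2 of 3 replicates; inactive = otherwise.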

Assays:
Roseburia intestinalis = assay: growth AUC relative to DMSO control (median of replicates) (fraction); higher = more growth (less inhibition), active = hit call of the paper; conditions: 20 µM; 24 h
Summary of the method: (§1)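 Hourly OD600 readings over 24 h tracked anaerobic gut bacterial monocultures grown at 37 °C in mGAM from OD600 0.05 with 20 µM compound (1% DMSO). After the minimum OD was set to 0, area under the growth curve was normalised to the plate median of solvent-only wells, or to row and column medians on the industrial chemical plate. Values are medians of three biological replicates grown on separate days.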

Streptococcus salivarius = assay: as above; conditions: 20 µM; 24 h
Summary of the method: as §1

Structure (SMILES) | growth AUC (Roseburia intestinalis) | growth AUC (Streptococcus salivarius)
CC1(C)C(C=C(Cl)Cl)C1C(=O)OCc1cccc(Oc2ccccc2)c1 (mixture of isomers) | 0.921 | 0.979
CCOP(=S)(OCC)SCS(=O)(=O)C(C)(C)C | 1.02 | 0.984
C[N+]1(C)CCCCC1.[Cl-] | 0.975 | 0.99
Clc1ccc(C(c2ccc(Cl)cc2)C(Cl)Cl)cc1 | 0.923 | 0.99
CCOP(=O)(SC(C)CC)N1CCSC1=O (centres undefined) | 1.03 | 1.02
CC(C)N1C(=O)N(c2ccccc2)CSC1=NC(C)(C)C | 1.02 | 0.953
OC(c1ccc(F)cc1)(c1cncnc1)c1ccccc1Cl (centres undefined) | 0.975 | 0.996
CCOP(=O)(NC(C)C)Oc1ccc(S(C)(=O)=O)c(C)c1 (centres undefined) | 1.09 | 0.999
Clc1nc(Cl)nc(Nc2ccccc2Cl)n1 | 1.04 | 1.03
Nc1cnn(-c2ccccc2)c(=O)c1Cl | 1.1 | 1.1
Oc1ccccc1-c1ccccc1 | 0.939 | 1.04
CCc1cccc(C)c1N(C(=O)CCl)C(C)COC (centres undefined) | 1.07 | 1.05
CCCSP(=S)(OCC)Oc1ccc(SC)cc1 (centres undefined) | 1.06 | 0.93
N#CN=C1SCCN1Cc1ccc(Cl)nc1 | 1.01 | 1.01
CCCSC(=O)N(CCC)CCC | 0.994 | 1.04
O=C(O)C(F)(F)C(F)(F)C(F)(F)C(F)(F)C(F)(F)C(F)(F)C(F)(F)C(F)(F)F | 0.975 | 0.998
CCN(Cc1ccc(Cl)nc1)/C(=C/[N+](=O)[O-])NC | 1 | 1
CCOP(=S)(OCC)Oc1cnccn1 | 0.976 | 1
CN/C(=N\[N+](=O)[O-])NCc1cnc(Cl)s1 | 1.05 | 1
COC(=O)[C@@H](C)N(C(=O)Cc1ccccc1)c1c(C)cccc1C | 1.01 | 0.958
COP(=O)(OC)Oc1ccc(S(C)(=O)=O)c(C)c1 | 1.02 | 1.01
CN1COCN(Cc2cnc(Cl)s2)/C1=N/[N+](=O)[O-] | 0.952 | 1.02
O=P(Oc1ccccc1)(Oc1ccccc1)Oc1ccccc1 | 0.937 | 0.957
COP(=O)(OC)Oc1ccc([N+](=O)[O-])cc1 | 1.04 | 1.03
Cc1ccc(-c2c(Cl)nc(C#N)n2S(=O)(=O)N(C)C)cc1 | 0.995 | 0.956
O=C(O)C(F)(F)C(F)(F)C(F)(F)C(F)(F)C(F)(F)C(F)(F)F | 1.03 | 1.02

Structure (SMILES) | growth AUC (Roseburia intestinalis) | growth AUC (Streptococcus salivarius)
CCOP(=S)(OCC)OP(=S)(OCC)OCC | 0.984 | 0.976
O=C1CCc2cccc3c2N1CC3 | 0.989 | 0.941
O=C(NC(=O)c1c(F)cccc1F)Nc1ccc(CO/N=C(\c2ccc(Cl)cc2)C2CC2)cc1 | 0.968 | 0.996
CC1(C)C(C=C(Cl)Cl)C1C(=O)OC(C#N)c1cccc(Oc2ccccc2)c1 (mixture of isomers) | 0.945 | 0.936
CCC(C)n1c(=O)[nH]c(C)c(Br)c1=O (centres undefined) | 0.975 | 0.901
CC(C)(C)C(O)C(Oc1ccc(-c2ccccc2)cc1)n1cncn1 (mixture of isomers) | 1.02 | 1.01
C=CCC1=C(C)C(OC(=O)C2C(C=C(C)C)C2(C)C)CC1=O (mixture of isomers) | 0.924 | 0.953
N#Cc1nn(-c2c(Cl)cc(C(F)(F)F)cc2Cl)c(N)c1SC(F)(F)F | 0.558 (active) | 0.75 (active)
O=C1C2CC=CCC2C(=O)N1SC(Cl)(Cl)Cl (centres undefined) | 1.01 | 1.05
CCCCC(O)(Cn1cncn1)c1ccc(Cl)cc1Cl (centres undefined) | 1 | 0.991
CCCCNC(=O)n1c(NC(=O)OC)nc2ccccc21 | 0.985 | 0.999
CCN(CC)c1c([N+](=O)[O-])cc(C(F)(F)F)c(N)c1[N+](=O)[O-] | 0.984 | 1.03
C#CC(C)(C)NC(=O)c1cc(Cl)cc(Cl)c1 | 0.936 | 0.914
C=CCN(CC=C)C(=O)C(Cl)Cl | 1 | 0.99
O=S1OC[C@@H]2[C@H](CO1)[C@]1(Cl)C(Cl)=C(Cl)[C@@]2(Cl)C1(Cl)Cl (some centres undefined) | 0.954 and 0.949 | 0.954 and 0.864
O=[N+]([O-])c1c(Cl)c(Cl)cc(Cl)c1Cl | 1.06 | 1
CNC(=O)Oc1cccc2c1OC(C)(C)O2 | 1.01 | 1
C=C(C)CN(CC)c1c([N+](=O)[O-])cc(C(F)(F)F)cc1[N+](=O)[O-] | 1.01 | 0.989
CNC(=O)O/N=C(\C)C(C)S(C)(=O)=O (centres undefined) | 0.95 | 0.972
CC(C)(C)c1ccc(CSc2cnn(C(C)(C)C)c(=O)c2Cl)cc1 | 0.979 | 0.986
CCNc1nc(NC(C)C)[nH]c(=O)n1 | 1.04 | 1.02
CNC(=O)O/N=C/C(C)(C)SC | 1.03 | 1.06
CCNC(=O)NC(=O)/C(C#N)=N/OC | 1.16 | 0.949
Oc1cc(Cl)cc(Cl)c1 | 1.01 | 1
CC(C)(C)C(O)C(Cc1ccc(Cl)cc1Cl)n1cncn1 (mixture of isomers) | 0.918 | 0.974
C1=Cc2cccc3cccc1c23 | 0.987 | 0.98

Structure (SMILES) | growth AUC (Roseburia intestinalis) | growth AUC (Streptococcus salivarius)
COP(=O)(OC)C(O)C(Cl)(Cl)Cl (centres undefined) | 1 | 1.02
O.[Br-].[Br-].c1cc[n+]2c(c1)-c1cccc[n+]1CC2 | 1.04 | 1.01
CCOc1ccc(C(C)(C)COCc2cccc(Oc3ccccc3)c2)cc1 | 0.975 | 0.983
NCP(=O)(O)O | 1.04 | 1.02
O=C(NCCc1ncc(C(F)(F)F)cc1Cl)c1ccccc1C(F)(F)F | 0.987 | 1.01
OC(Cc1ccccc1Cl)(Cn1[nH]cnc1=S)C1(Cl)CC1 (centres undefined) | 0.978 | 0.959
Nc1ccc(Cc2ccc(N)c(Cl)c2)cc1Cl | 1.1 | 1.09
CC(C)N(C)S(=O)(=O)NC(=O)c1cc(-n2c(=O)cc(C(F)(F)F)n(C)c2=O)c(F)cc1Cl | 1.03 | 0.998
C#CCC1=C(C)C(OC(=O)C2C(C=C(C)C)C2(C)C)CC1=O (centres undefined) | 0.921 | 0.959
CCOCn1c(-c2ccc(Cl)cc2)c(C#N)c(Br)c1C(F)(F)F | 0.983 | 0.944
Oc1c(Cl)c(Cl)cc(Cl)c1Cl | 0.978 | 0.869
ClC1=C(Cl)C(Cl)(C2(Cl)C(Cl)=C(Cl)C(Cl)=C2Cl)C(Cl)=C1Cl | 0.91 | 0.962
COc1cc(OC)nc(NC(=O)NS(=O)(=O)c2cc(NC=O)ccc2C(=O)N(C)C)n1 | 1.04 | 1.03
CC1(C)CCC(Cc2ccc(Cl)cc2)C1(O)Cn1cncn1 (centres undefined) | 0.943 | 1
CCC(C)(C)c1ccc(O)cc1 | 0.995 | 0.995
COC(=O)NC(=S)Nc1ccccc1NC(=S)NC(=O)OC | 0.979 | 0.98
O=S(=O)(c1ccc(O)cc1)c1ccc(O)cc1 | 1 | 1.04
CCC(C)(NC(=O)c1cc(Cl)c(C)c(Cl)c1)C(=O)CCl (centres undefined) | 0.964 | 0.945
CCNc1nc(NC(C)C(C)C)nc(SC)n1 (centres undefined) | 1.04 | 0.97
CCC(C)c1cc([N+](=O)[O-])cc([N+](=O)[O-])c1O (centres undefined) | 0.887 | 0.938
COP(N)(=O)SC (centres undefined) | 1 | 0.996
C=C(C)[C@H]1Cc2c(ccc3c2O[C@@H]2COc4cc(OC)c(OC)cc4[C@@H]2C3=O)O1 | 0.935 | 1.02
Clc1ccc(C(c2ccc(Cl)cc2)C(Cl)(Cl)Cl)cc1 | 0.941 | 0.897
COP(=O)(OC)O/C(C)=C/C(=O)N(C)C | 0.988 | 0.984
Oc1ccc(Cc2ccc(O)cc2)cc1 | 0.999 | 0.966
